Assay outcomes: PubChem, National Center for Advancing Translational Sciences (NCATS)
Cruzain noTriton = blocks cruzain activity in detergent-free assay. purified cruzain, Z-FR-AMC fluorescence, no detergent. Potency, µM, without a hit: max response, negative = inhibition, usual class: inhibitors. 200,000 compounds, 2.3% hits;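 note: plate controls were enzyme without inhibitor for no effect and buffer without enzyme for full effect; nearly all actives have a fitted effect of over 40% in size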
Target sequence (P25779 123-467 limits assumed): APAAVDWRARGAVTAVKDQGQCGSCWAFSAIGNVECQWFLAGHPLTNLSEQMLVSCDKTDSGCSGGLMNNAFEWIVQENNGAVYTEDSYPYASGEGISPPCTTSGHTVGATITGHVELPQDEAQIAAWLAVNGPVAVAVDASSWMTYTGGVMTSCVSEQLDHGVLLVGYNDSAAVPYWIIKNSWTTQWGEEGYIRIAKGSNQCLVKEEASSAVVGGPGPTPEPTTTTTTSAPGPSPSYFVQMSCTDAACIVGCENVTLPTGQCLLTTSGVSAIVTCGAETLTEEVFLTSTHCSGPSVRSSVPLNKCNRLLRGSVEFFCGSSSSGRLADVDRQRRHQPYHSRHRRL
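Detergent-free condition (0.00005% Triton X-100) in acetate buffer pH 5.5 with DTT. 1.5 nM enzyme and compound were pre-mixed 15 min, then 2 uM Z-FR-AMC substrate added; reaction progress from fluorescence change between first and third reads (60 s).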
Cruzain inh Det = blocks cruzain activity in presence of Triton detergent. P25779. purified cruzain, Z-FR-AMC fluorescence, 0.01% Triton. Potency, µM, without a hit: max response, negative = inhibition, actives largely listed as inhibitors. 200,000 compounds, 0.43% hits. AID 1478;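 note: plate controls were neutral wells for no effect and buffer without enzyme for full effect; nearly all actives have a fitted effect of over 40% in size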
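Detergent-containing run (0.01% Triton X-100) in acetate buffer pH 5.5 with 5 mM DTT: enzyme at 1.5 nM final, 15 min compound preincubation at room temperature, then 2 uM Z-FR-AMC substrate. Activity taken as 60 s fluorescence increase at 360/450 nm.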
Starred values were filed as active, the others as inactive; ? = inconclusive. This is a sample that favours compounds with a hit; in the whole collection about 2.6% have one here. Calls come from the whole dose curve; as a rule, active = well fitted curve in the direction sought with a large enough effect; inconclusive = small, poorly fitted or top-dose-only effect, or another doubt; inactive = no such curve, though single readings can be large; an effect the other way counts as inactive or inconclusive. Potency is the fitted concentration of half-maximal effect.

SMILES	Cruzain noTriton	Cruzain inh Det
COc1ccc(NC(=O)c2oc3ccccc3c2NC(=O)c2cc3ccccc3o2)cc1	?	-1%
CCCOc1ccccc1C(=O)Nc1nc2c(s1)CCCC2	0%	-8%
COc1ccc(-c2cc(C(F)(F)F)nc(SCC(=O)Nc3sc4c(c3C#N)CCC4)n2)cc1	13µM*	-11%
Fc1ccc(Nc2nc(-c3ccc(F)cc3)c3c(n2)-c2ccccc2OC3)cc1	?	-9%
Cc1ccc2nc(/C(C#N)=C/c3cccc(Br)c3)[nH]c2c1	20µM*	-2%
[O-]/C(=C(\C(=S)Nc1cccc2ccccc12)[n+]1ccccc1)c1ccc(Cl)s1	7.9µM*	-14%
COc1ccc2c(c1)OCC(Cc1ccc(O)c(OC)c1)C2=O (stereo not drawn)	8%	-3%
O=C(CCC(=O)OCC(=O)c1ccc([N+](=O)[O-])cc1)NC1CCCCC1	2%	-4%
CCC1(C)Cc2nc3[nH]c(=S)n(-c4ccc(C)cc4)c(=O)c3cc2CO1 (stereo not drawn)	20µM*	1%
COC(=O)[C@@]1(Cc2ccc(OC)cc2)[C@H]2c3cc(C(=O)N(C)C)n(Cc4cc(F)c(F)c(F)c4)c3C[C@H]2CN1C(=O)c1ccccc1	?	-1%
Cc1noc(C)c1-c1nc(N(C)C)c2ccccc2n1	9%	7%
Cc1cccc(NC(=O)Cn2nc(N3CCN(c4ccccc4)CC3)ccc2=O)c1C	?	-1%
COc1cc(/C=N/N=C(/N)c2nonc2N)cc(Br)c1OCc1ccccc1C	-25%	3%
O=C(O)Cc1sc(N/N=C\c2ccccc2)nc1-c1ccccc1	?	-9%
CCCCCCC(=O)Nc1nc(C)c(-c2csc(Nc3cc(Cl)ccc3C)n2)s1	10µM*	3%
COc1cccc(CNC(=O)CCc2c(C)c3ccc(O)c(C)c3oc2=O)c1	-20%	?
Cc1ccc2nc(-c3ccccc3)nc(SC(C)C(=O)NCc3cccs3)c2c1 (stereo not drawn)	-27%	-4%
CN1C(=O)N(C)C2=NNC=NC2(O)C1=O (stereo not drawn)	-3%	-6%
COC(=O)c1scc(-c2ccc(C)cc2)c1S(=O)(=O)N1CCN(c2ccc(C(C)=O)cc2)CC1	-16%	-5%
O=C1N/C(=C/c2ccc(Br)cc2)C(O)=C1C=NCc1ccccc1	20µM*	-3%
CCCC(=O)OC(C(=O)Nc1cc(C(F)(F)F)ccc1Cl)c1ccccc1 (stereo not drawn)	19%	-5%
Cc1cc(C)c2oc(-c3ccc(Cl)c(NC(=O)c4cccs4)c3)nc2c1	-4%	0%
O=C(CN1CCN(c2ccccc2)CC1)Nc1nnc(-c2ccccc2)s1	-4%	-4%
O=C1CSC(c2cn(-c3ccccc3)nc2-c2cc3ccccc3oc2=O)N1Cc1ccccc1 (stereo not drawn)	?	28µM*
O=C(O)CSc1nc2ccc(NC(=O)COc3ccc(Cl)cc3)cc2s1	16%	-11%
SMILES	Cruzain noTriton	Cruzain inh Det
Cc1cc(C)c2c(c1)-c1c(ssc1=S)C(C)(C)N2C(=O)CN1C(=O)c2ccccc2C1=O	?	-7%
COC(=O)c1sc2cccc(F)c2c1S(=O)(=O)N1CCN(c2ccccc2OC)CC1	7%	-8%
O=C(COC(=O)/C=C/c1ccccc1[N+](=O)[O-])Nc1ccc(OC(F)F)cc1	-21%	-1%
Cc1ccc2ncc(C(=O)Nc3cccc(C(F)(F)F)c3)c(=O)n2c1	13%	3%
Cc1ccc2c(=O)c(C(=O)c3ccc(F)cc3)cn(CC(=O)NCc3ccccc3Cl)c2n1	7%	-2%
CCOc1ccc(CNC(=O)c2ccc(CSc3nc4ccncc4n3Cc3ccc(F)cc3)cc2)cc1	14%	-3%
CCCCNC(=O)CSc1nc2ccccc2c(=O)n1Cc1ccc2c(c1)OCO2	20µM*	6%
COc1cccc(C(=O)Nc2cc3cc(OC)ccc3oc2=O)c1	-1%	1%
Nc1nc(SCC(=O)Nc2ccc3c(c2)CCC3)n[nH]1	-17%	-2%
CC1=C(C(=O)OCc2ccc3c(c2)OCO3)C(c2ccccc2OCc2ccccc2)NC(=O)N1 (stereo not drawn)	16µM*	-1%
CC(C)c1noc(-c2ccccc2OCC(=O)Nc2cccc([N+](=O)[O-])c2)n1	15%	-5%
Cc1cc(S(=O)(=O)Nc2ccc3oc4c(c3c2)CCCC4)ccc1Cl	-18%	-3%
O=C(Cn1cnc2sc(-c3ccccc3)cc2c1=O)NCCc1ccccc1	-23%	-1%
COc1ccccc1C(=O)NC(=S)NNC(=O)c1sc2ccccc2c1Cl	2.5µM*	9%
CC(C)CC(=O)Nc1ccc(C(=O)NNC(=O)C(c2ccccc2)c2ccccc2)cc1	25µM*	6%
Oc1c(C=C2N=c3ccccc3=N2)sc(=S)n1C1CCCC1	20µM*	-5%
COc1ccc2c(c1)C(=O)[C@H](OC(=O)Nc1ccc(C)c(Br)c1)[C@@H](c1ccc(OC)c(Br)c1)O2	?	-1%
CCOC(=O)c1c(-c2ccc(C)cc2C)csc1NC(=O)c1ccccc1Cl	1%	0%
Cc1cccc(Nc2nnc(SCC(=O)NC3CCCc4ccccc43)s2)c1 (stereo not drawn)	-5%	-9%
Cc1ccc(N/N=C(/Sc2nnnn2-c2ccccc2)C(=O)c2ccccc2)cc1	32µM*	-5%
NC(=O)CC[C@H](NC(=O)c1ccc(F)cc1)C(=O)OCC(=O)Nc1c(F)c(F)c(F)c(F)c1F	13µM*	28µM*
CCOC(=O)c1ccccc1NC(=O)c1cc(S(=O)(=O)N2CCOCC2)ccc1F	?	-4%
